The supplement of paper PMC12024529
Where “and” joins values, the source holds several entries; their conditions need not be identical. Equal entries are not always repeated.

test system: HEK293 WT BDD-FVIII-Gluc; assay: secreted FVIII-Gluc luciferase Z-score vs DMSO control; higher = more FVIII-Gluc secretion; conditions: 5 µM
Method: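 Natural plant-compound library (480 compounds, ST catalogue IDs) screened on HEK293 cells stably expressing WT BDD-FVIII-Gaussia luciferase fusion at 5 µM. Secreted Gluc activity in the medium is given as a Z-score relative to DMSO controls.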

Row | Structure (SMILES) | secreted FVIII-Gluc luciferase Z-score
1 | COc1ccc(C2OCC3(COC(C)=O)C(C)C=C(C)C2C3C)cc1 (stereo not given) | -1.63
2 | Nc1nc2c(ncn2[C@H]2C[C@H](O)[C@@H](COP(=O)(O)O)O2)c(=O)[nH]1 | 0.653
3 | O=c1c(O)c(-c2ccc(O)cc2O)oc2cc(O)cc(O)c12 | 0.571
4 | CCC12CCCN3CCc4c(n(c5ccccc45)C(O)(C(=O)OC)C1)C32 (stereo not given) | 0.301
5 | COc1c(C)c2c(c(O)c1C/C=C(\C)CCC(=O)O)C(=O)OC2 | -4.24
6 | O=c1cc(-c2cccc(O)c2)oc2cc(O)ccc12 | -0.00771
7 | CN1CCC[C@H]1c1cccnc1 | 0.197
8 | O=C(CCc1ccc(O)cc1)c1c(O)cc(O)cc1O[C@@H]1O[C@H](CO)[C@@H](O)[C@H](O)[C@H]1O | 0.224 and 0.244
9 | COc1ccc2c(C)cc(=O)oc2c1 | 0.626
10 | CC1=C(/C=C/C(C)=C/C=C/C(C)=C/C(=O)O)C(C)(C)CCC1 | -0.377
11 | Oc1cc2c(cc1O)[C@H]1c3ccc(O)c(O)c3OC[C@@]1(O)C2 | 0.368
12 | CCC(C)C(=O)O[C@H]1C[C@@H](C)C=C2C=C[C@H](C)[C@H](CC[C@@H]3C[C@@H](O)CC(=O)O3)[C@H]21 (stereo not given in full) | -0.369
13 | CCn1nc(C(=O)O)c(=O)c2cc3c(cc21)OCO3 | -1.17
14 | O=C1c2c(O)cc(O)cc2OC(c2ccc(O)c(O)c2)C1O (stereo not given) | -0.135
15 | O=c1c(O)c(-c2cccc(O)c2)oc2ccccc12 | -0.392
16 | O=C1OC(C(O)CO)C(O)=C1O (stereo not given) | 0.497
17 | CC(=O)Nc1nc2nc[nH]c2c(=O)[nH]1 | 0.475
18 | Nc1ccn([C@@H]2O[C@H](CO)[C@@H](O)[C@H]2O)c(=O)n1 | 1.12
19 | O=C(/C=C/c1ccc(O)cc1)c1c(O)cc(O)cc1O | 0.157
20 | Cc1c(C)c2c(c(C)c1OC(=O)CCC(=O)O)CC[C@@](C)(CCC[C@H](C)CCC[C@H](C)CCCC(C)C)O2 | 0.648

Row | Structure (SMILES) | secreted FVIII-Gluc luciferase Z-score
21 | C/C=C(\C)C(=O)OC1CC2(C)OC2C(OC(C)=O)C2(C)CCC(O)(C(C)C)C12 (stereo not given) | -0.754
22 | Nc1ncnc2c1ncn2[C@@H]1O[C@H](COP(=O)(O)OP(=O)(O)O)[C@@H](O)[C@H]1O | 0.0418
23 | CC(=O)Oc1ccc(/C=C/C(=O)CC2OC(Oc3cc(OC(C)=O)c4c(c3)O[C@@H](c3ccc(OC(C)=O)cc3)CC4=O)C(OC(C)=O)C(OC(C)=O)C2OC(C)=O)cc1 (stereo not given in full) | 0.201
24 | O=c1cc(-c2cccc(O)c2O)oc2ccccc12 | -0.852
25 | N[C@@H](CSCC(=O)O)C(=O)O | 0.103
26 | O=c1ccn([C@@H]2O[C@H](CO)[C@@H](O)[C@H]2O)c(=O)[nH]1 | 0.943
27 | COc1cc(O)c2c(=O)cc(-c3ccccc3)oc2c1 | 1.12
28 | C=C1CCC(O)C/C1=C\C=C1/CCCC2(C)C1CCC2C(C)/C=C/C(C)C(C)C (stereo not given) | -0.228
29 | O=C(O)C1OC(O)C(O)C(O)C1O (stereo not given) | 0.395
30 | C[C@H]1C[C@]2(O[C@@H]2C)C(=O)O[C@@H]2CCN(C)C/C=C(/COC(=O)[C@]1(C)O)C2=O | 0.213
31 | COc1cc2ccc(=O)oc2c(O)c1OCC=C(C)C | -0.0513
32 | Cc1cc(O)c2c(c1)C(=O)c1cccc(O)c1C2=O | 0.974
33 | COc1ccc2c(=O)cc(-c3ccc(O)cc3)oc2c1 | 0.228
34 | COc1ccc(-c2oc3cc(OC)c(OC(C)=O)c(OC)c3c(=O)c2OC)cc1OC(C)=O | -0.47
35 | CC(=O)C1=C(O)C=C2Oc3c(C(C)=O)c(O)c(C)c(O)c3[C@]2(C)C1=O | 1.04
36 | C=CC1CN2CCC1CC2C(O)c1ccnc2ccc(OC)cc12 (stereo not given) | -0.00699
37 | OC[C@H]1O[C@@H](n2cnc3c(NCc4ccco4)ncnc32)[C@H](O)[C@@H]1O | -1.03
38 | N=c1ccn2c(n1)OC1C2OC(CO)[C@H]1O (stereo not given in full) | -1.3
39 | COc1ccccc1-c1oc2ccccc2c(=O)c1OC | 1.49
40 | O=c1cc(-c2ccccc2O)oc2ccc3ccccc3c12 | 0.197
